Measurements reported in PubChem BioAssay (NCI).
About 83,000 compounds went through this panel and 20% of them were active in at least one assay; those are over-represented in the sample as a whole.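 Method: cells in 96-well plates; compound added at one concentration; 48 h incubation; percent growth measured; values under 10 scored active.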 Unmarked numbers belong to inactive results. Activity calls are given as the source filed them.

Assays:
Test in all cases: NCI-60 one-dose screen, 48 h (100 = growth as untreated, 0 = no growth, -100 = all killed)
Conditions in all cases: 10 µM unless noted
T-47D breast = system: T-47D breast
BT-549 breast = system: BT-549 breast
MDA-MB-435 melanoma = system: MDA-MB-435 melanoma
SW-620 colon = system: SW-620 colon
MCF7 breast = system: MCF7 breast
HCT-116 colon = system: HCT-116 colon
HCC-2998 colon = system: HCC-2998 colon
KM12 colon = system: KM12 colon

| Compound | growth (T-47D breast) | growth (BT-549 breast) | growth (MDA-MB-435 melanoma) | growth (SW-620 colon) | growth (MCF7 breast) | growth (HCT-116 colon) | growth (HCC-2998 colon) | growth (KM12 colon) |
| --- | --- | --- | --- | --- | --- | --- | --- | --- |
| Cc1ccc2c(C(C[N+](=O)[O-])c3ccco3)c(-c3ccccc3)[nH]c2c1 (stereo not drawn) | 16.1% | 53.3% | -34% (active) | 17.1% | 16.5% | 19.6% | 70% | 20.2% |
| Cc1ccc(C(SCC(N)C(=O)O)(c2ccccc2)c2ccc(C)cc2)cc1 (stereo not drawn) | 27.1% | 30.6% | -23.5% (active) | 15.9% | 12.3% | 6.49% (active) | -20.5% (active) | 2.64% (active) |
| COc1cc(/C=C/C(=O)Nc2cccnc2Nc2ccc(F)cc2)cc(OC)c1OC | 93.3% | 92.3% | 97.4% | 106% | 88.3% | 96.3% | 109% | 96.8% |
| CCN(CC)c1ccc(-c2cc(-c3cc(OC)c(OC)c(OC)c3)nc(N3CCOCC3)c2C#N)cc1 | 22.2% | 38.6% | -27.5% (active) | 30.8% | 29.8% | 10.5% | 29.9% | 27.1% |
| COc1ccc(C2CC(c3ccc4ccccc4c3)=NN2/C=C2\SC(=S)N(NC(=O)Cc3ccccc3Nc3c(Cl)cccc3Cl)C2=O)cc1 (stereo not drawn) | 19.2% | 30% | -49.8% (active) | 22.6% | 22.5% | 18.6% | 31.2% | 16% |
| COc1cc(C=Nc2oc(-c3ccccc3)c(-c3ccccc3)c2C#N)cc(CN2CCCCC2)c1O | 86.8% | 111% | 103% | 104% | 94% | 95% | 102% | 100% |
| Oc1cccc2ccc(N/N=C/c3cc(CN4CCOCC4)c(O)c4ncccc34)nc12 | 26.9% | 18.4% | 23.8% | 26.2% | 18.6% | 23.5% | 26.6% | 13.7% |
| CCOC(=O)n1cc(-c2nonc2-c2cn(C)c3ncccc23)c2ccccc21 | 15.2% | 87.9% | 50.2% | 76.6% | 35% | 80.4% | 89.6% | 66.5% |
| COc1ccc(/C=C\c2cc(OC)c(OC)c(OC)c2)cc1OC(=O)c1cccc(Cn2cc(CCOC(=O)[C@H](N)Cc3cn(C)c4ccccc34)nn2)c1 | 70.2% | 3.82% (active) | -32.7% (active) | 28.6% | 12.6% | 3.68% (active) | 20.7% | 5.51% (active) |
| CCOC(=O)c1c(C)oc2ncnc(N3CCN(C(=S)Nc4ccccc4)CC3)c12 | 78.7% | 92.4% | 102% | 90.5% | 93.1% | 97.3% | 99.3% | 96.4% |
| Nc1ccc(-c2cc3c(NCc4ccccc4)ncnc3s2)cc1 | 52.4% | 78.2% | 93.7% | 105% | 72.5% | 95.6% | 92.6% | 88.6% |
| O=C(Nc1ccc(Cl)cc1)c1cc2cc(F)ccc2cc1O | -7.01% (active) | 1.77% (active) | 10.5% | 15.5% | 7.1% (active) | 12.3% | 27.8% | 12.3% |
| c1ccc(Cn2cc(-c3nc4ccccc4s3)c3cccnc32)cc1 | 94% | 106% | 104% | 105% | 75.4% | 100% | 107% | 92.6% |
| Cc1cc2nc(NC(=O)CN3CCN(CCN4C(=O)c5cccc6cccc(c56)C4=O)CC3)sc2cc1C | 83.9% | 86.1% | 91.4% | 96% | 74.8% | 74.7% | 101% | 92.5% |
| Cc1nn(-c2ccc(F)cc2)c2ncnc(Oc3ccc(NC(=O)Nc4ccc(Cl)c(C(F)(F)F)c4)cc3)c12 | 94.6% | 111% | 104% | 100% | 96.2% | 102% | 99.2% | 108% |
| CCC([N+](=O)[O-])S(=O)(=O)c1ccc(C)cc1 (stereo not drawn) | 92.6% | 109% | 113% | 104% | 101% | 98.7% | 64.5% | 136% |

| Compound | growth (T-47D breast) | growth (BT-549 breast) | growth (MDA-MB-435 melanoma) | growth (SW-620 colon) | growth (MCF7 breast) | growth (HCT-116 colon) | growth (HCC-2998 colon) | growth (KM12 colon) |
| --- | --- | --- | --- | --- | --- | --- | --- | --- |
| O=CNc1ccc2c(c1)Cc1cccc(NC=O)c1-2 | 96.8% | 94.1% | 100% | 98.2% | 86.1% | 95.2% | 97.4% | 67.8% |
| C=CC(=O)Nc1cccc(-c2nc(SC)nc(NCc3ccccc3)c2C#N)c1 | 28.5% | 44.3% | 62% | 89% | 47.2% | 55.1% | 84.7% | 89.2% |
| COc1cccc(-c2nc3sccn3c2-c2ccnc(NCCNS(=O)(=O)c3ccc(F)cc3)c2)c1 | -4.43% (active) | 9.19% (active) | 23.3% | 42.5% | 18.7% | 22.2% | 50.1% | 22.3% |
| CC(=O)c1nc2ccccc2n1CC(=O)c1cccc(Cl)c1 | -11.3% (active) | 34.9% | -27.4% (active) | 23% | 1.85% (active) | 5.82% (active) | 29.9% | 8.72% (active) |
| COC(=O)[C@@H]1CCCN1C(=O)[C@@H]1CCCN1C(=O)[C@H](Cc1ccccc1)NC(=S)Nc1cc(C(F)(F)F)cc(C(F)(F)F)c1 | 92.3% | 81.1% | 86.5% | 93% | 67.1% | 69% | 93.3% | 45.1% |
| CCNc1ncnc2c1cnn2C1CCCO1 (stereo not drawn) | 104% | 105% | 103% | 100% | 102% | 100% | 109% | 99.1% |
| CN1CCN(Cc2ccc(NC(=O)c3cncc(C#Cc4cncn5ccnc45)c3)cc2C(F)(F)F)CC1 | 98.9% | 60.8% | 36.2% | 32.2% | 55.9% | 7.73% (active) | 47.6% | 19.7% |
| COc1ccc(C(=O)/C=C/c2cccnc2Nc2cc(OC)c(OC)c(OC)c2)cc1 | 44.1% | 36.3% | 2.91% (active) | -42.5% (active) | 12.9% | 13.7% | 22.9% | 14% |
| Cc1ccc(C2=NN3C(C2)c2cc(Br)ccc2OC32CCN(Cc3ccccc3)CC2)o1 (stereo not drawn) | 86.6% | 92.4% | 94% | 97.2% | 77.3% | 99.6% | 97.9% | 95.4% |
| O=C1/C(=C/c2ccc(Cl)cc2)SC(=S)N1CCc1ccc(O)cc1 | 54.2% | 101% | 92.9% | 101% | 114% | 102% | 107% | 93.6% |
| COc1cc(-c2nc3ccccc3[nH]2)ccc1OCC(=O)N=Nc1c(O)[nH]c2ccc(Cl)cc12 | -52% (active) | 9.87% (active) | -71.1% (active) | -67.8% (active) | -76.9% (active) | -83.6% (active) | -62.9% (active) | -87.2% (active) |
| COc1ccc(-c2nc3ccc(-c4nc5ccc(N6CCN(C)CC6)cc5[nH]4)cc3[nH]2)cc1OC | 28.3% | 63% | 41.9% | 49.2% | 21.1% | 23.5% | 77.7% | 97.8% |
| O=C(COc1ccc(/C=C2\CSc3ccccc3C2=O)cc1)Nc1nccs1 | 90% | 112% | 65.4% | 17.3% | 6.72% (active) | 48.2% | 103% | 13.8% |
| C=CCSSc1ncnc2c1ncn2C1OC(CO)C(O)C1O (stereo not drawn) | 24.3% | 54.8% | 22.5% | 53.8% | 4.74% (active) | 22.4% | 35.1% | 37.1% |
| COc1cc(C2CC(=O)c3ccccc3N2)cc(OC)c1OC (stereo not drawn) | 92.6% | 104% | 105% | 100% | 96.8% | 104% | 109% | 99.6% |
